B2AR arrestin = agonists driving beta-arrestin recruitment to human beta2-adrenergic receptor. Potency, µM (top dose mostly 46.1 µM), most hits filed as activators. AID 492947. beta-arrestin recruitment to beta2AR, cell-based reporter. 0.02% of 330,000 active. P07550; also: nearly all actives have a fitted effect of over 65% in size
VP16 counter = Gal4-VP16 reporter inhibition counter-screen; Drosophila S2 Gal4-VP16 UAS-luciferase, luminescence, 20 h; Potency, µM (titrated, usually from 53.6 µM), usual class: inhibitors; 3.5% of 310,000 active;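 also: Gal4-VP16 expression switched on by copper sulfate through the metallothionein promoter; nearly all actives have a fitted effect of over 50% in size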
TSHR antagonist = blocks TSH signaling through the human TSH receptor; activity change, negative = inhibition, % at 11.5 µM; TSHR-expressing cells, TSH-stimulated cAMP HTRF, 2 h; hits give low values; P16473; 0.2% of 330,000 active;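 active = activity change below a set negative limit, meaning inhibition stronger than a set level, cut at about -70% in these data; inconclusive = activity change between two set negative limits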
Target sequence (P16473 whole entry, looked up): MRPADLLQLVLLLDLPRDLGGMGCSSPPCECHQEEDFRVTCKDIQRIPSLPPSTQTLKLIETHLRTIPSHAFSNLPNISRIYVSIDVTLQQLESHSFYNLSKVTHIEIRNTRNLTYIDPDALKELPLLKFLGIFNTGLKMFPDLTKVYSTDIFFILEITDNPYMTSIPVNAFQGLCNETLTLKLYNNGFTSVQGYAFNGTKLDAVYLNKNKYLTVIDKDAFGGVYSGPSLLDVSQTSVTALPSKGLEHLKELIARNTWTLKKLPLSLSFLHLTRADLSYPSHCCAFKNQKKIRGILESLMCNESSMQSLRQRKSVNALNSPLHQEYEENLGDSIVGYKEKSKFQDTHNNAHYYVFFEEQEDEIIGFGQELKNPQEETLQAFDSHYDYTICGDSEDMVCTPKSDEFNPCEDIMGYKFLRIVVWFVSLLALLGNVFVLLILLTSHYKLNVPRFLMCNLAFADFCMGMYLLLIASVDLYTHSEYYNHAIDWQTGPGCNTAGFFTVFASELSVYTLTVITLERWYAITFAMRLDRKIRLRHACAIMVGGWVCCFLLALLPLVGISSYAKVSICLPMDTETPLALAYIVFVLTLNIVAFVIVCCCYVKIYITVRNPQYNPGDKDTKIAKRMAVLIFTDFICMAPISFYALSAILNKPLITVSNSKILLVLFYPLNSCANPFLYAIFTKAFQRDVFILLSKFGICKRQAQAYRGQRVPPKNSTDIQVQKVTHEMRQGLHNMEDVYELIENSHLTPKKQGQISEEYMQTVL
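Antagonism was scored as loss of TSH-driven cAMP in TSHR cells, stimulated with 4nM TSH (EC80) for 2 hours at 37 deg C and detected by homogeneous HTRF competition immunoassay.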
ELG1 repair inh = inhibitors of ELG1-dependent DNA repair in HEK293T cells | HEK293T ELG1-luciferase reporter, luminescence, 16 h; DNA damage induced by 5-fluorouridine | Potency, µM (doses to about 46.1 µM), actives largely listed as inhibitors | 2.3% of 330,000 active | AID 504467; also: nearly all actives have a fitted effect of over 55% in size
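Reporter activity after DNA damage by 5-fluorouridine is monitored. Compound-treated cells incubate 16 hr at 37 °C, then ONE-Glo is added for 30 min before luminescence reading.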
RORgamma inh = inhibitors of mouse ROR gamma transcriptional activity; P51450; Drosophila S2 Gal4-RORgamma UAS-luciferase reporter, 20 h; Potency, µM (highest dose often 53.6 µM), usual class: inhibitors; 5.4% of 310,000 active; also: nearly all actives have a fitted effect of over 60% in size
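Stably transfected Drosophila Schneider cells are the test system, with ROR gamma fused to Gal4 and luciferase under UAS control; luminescence is read after 20 hr of 700 uM copper sulfate induction at ambient temperature.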
A number is an active result; 0 = inactive; ? = inconclusive; - = not tested or not shown; [ ] = another dose, or the depositor's remark. Sampled rows, rich in hits. Any-hit rate of the full collection: about 7.5%. Unless noted, calls follow the shape of the dose curve; as a rule, active = well fitted curve in the direction sought with a large enough effect; inconclusive = small, poorly fitted or top-dose-only effect, or another doubt; inactive = no such curve, though single readings can be large; an effect the other way counts as inactive or inconclusive.

SMILES	B2AR arrestin	VP16 counter	TSHR antagonist	ELG1 repair inh	RORgamma inh
CC(NC(=O)COC(=O)c1ccc([N+](=O)[O-])s1)c1ccccc1 (centres undefined)	0	0	0	0	11µM
COc1ccc(CC(=O)N2N=C(c3ccncc3)CC2(O)C(F)(F)F)cc1 (centres undefined)	0	0	0	?	11µM
Cc1[nH]c2ccc(-c3n[nH]c(=S)n3Cc3ccccc3)cc2c1C	0	0	0	0	10µM
COC(=O)[C@@H]1C[C@]2(OC(=O)c3ccccc3)C=CC(=O)C[C@@H]2N1C(=O)OCc1ccccc1	0	?	0	14.6µM	?
CN(CC(=O)Nc1ccc(Cl)c(C(F)(F)F)c1)C(=O)C1CSC2(C)CCC(=O)N12 (centres undefined)	0	-	0	0	-
CCOc1ccc(-c2nc(CSCC(=O)N3CCN(c4cccc(OC)c4)CC3)c(C)o2)cc1	0	11.2µM	0	?	11.2µM
CCOC(=O)C1(CCOc2ccccc2)CCN(Cc2cc(OC)ccc2OC)CC1	0	0	0	?	0
COCCn1c(=O)c(-c2ccc(Cl)cc2)nc2cnc(N3CCNCC3)nc21	-	0	-	-	0
COc1cc(-c2ccc3sc(-c4ccsc4)c(C#CCO)c3c2)cc(OC)c1OC	0	-	0	9.2µM	-
CC(=O)c1cccc(NS(=O)(=O)c2ccc(-c3cnc(C4CC4)o3)cc2)c1	0	8.9µM	0	?	0
COc1ccc(-c2csc(NC(=O)COc3ccc(N(C)S(=O)(=O)c4ccc(C)cc4)cc3)n2)cc1	0	0	0	7.3µM	0
CCCC(=O)NC(=S)Nc1ccccc1N1CCOCC1	0	?	0	0	11µM
O=C(NNC(=O)c1ccccc1C(=O)O)c1ccc(O)cc1	0	?	0	0	0.32µM
COC(=O)c1ccc(Nc2nc(-c3ccncc3)nc3ccccc23)cc1	0	0	0	0	0
COc1ccc(C(=O)/C=C2\NCCc3cc(OC)c(OC)cc32)cc1OC	0	0	0	14.6µM	0
O=C1N[C@@H](Cc2ccccc2)COC(=O)[C@H](Cc2ccc(F)cc2)C/C=C\C[C@@H]1CC(=O)N(CCO)Cc1ccccc1	0	-	0	20.6µM	-
Cc1ccc(C(=O)CSc2nnc3c4ccccc4nc(C(C)(C)C)n23)cc1	0	0	0	16µM	0[10 µM]
CN(CCOc1ccc(C[C@H](Nc2ccccc2C(=O)c2ccccc2)C(=O)O)cc1)c1ccccn1	-	0	-	-	0
O=C(NC(=S)Nc1ccc(S(=O)(=O)N2CCCC2)cc1)C1CC1	0	0	0	?	10µM
O=C(Nc1ccc(C(=O)Nc2ccc(C(=O)Nc3ccc(S(=O)(=O)O)c4cc(S(=O)(=O)O)cc(S(=O)(=O)O)c34)cc2)cc1)Nc1ccc(C(=O)Nc2ccc(C(=O)Nc3ccc(S(=O)(=O)O)c4cc(S(=O)(=O)O)cc(S(=O)(=O)O)c34)cc2)cc1	-	0	-	-	0
CCCN(C(=O)Cn1nc(C)c([N+](=O)[O-])c1C)c1c(N)n(Cc2ccccc2)c(=O)[nH]c1=O	0	-	0	0	-
C=CCn1c(-c2ccc(OC)c(OC)c2)n[nH]c1=S	0	?	0	0	3.16µM
Cc1noc(C)c1-c1ccc2ncnc(Nc3ccc(F)cc3)c2c1	-	0	-	-	0
Cc1oc2c(c1C(=O)O)C(=O)c1ccccc1C2=O	0	?	0	8.2µM	?
CC(=O)c1ccc(-c2c(C3C4C=CCC(C)C4C(=O)N3Cc3ccccc3)ccc3ccccc23)cc1 (centres undefined)	-	0	-	-	0
SMILES	B2AR arrestin	VP16 counter	TSHR antagonist	ELG1 repair inh	RORgamma inh
Cc1nc(N2CCOCC2)c2nc(-c3ccccc3)n(CCN3CCCC3)c2n1	-	0	-	-	0
Cc1cc(C)cc(C(=O)NC(CC(N)=O)c2ccc(NCCN3CCCC3)c([N+](=O)[O-])c2)c1 (centres undefined)	0	0	-89.5	0	0
Cc1ncc(CN2CCCC(C(=O)Nc3ccc(-c4cccc(F)c4)cc3)C2)cn1 (centres undefined)	0	0	0	0	0
CCOc1ccccc1NC(=O)C(=O)CC(=O)c1cccc(OC)c1	0	7.94µM	0	0	3.55µM
CC12C=C(/C=C/c3ccccc3)C(C)(C1)C(c1ccccc1)CC2=O (centres undefined)	-	0[10 µM]	-	-	0[10 µM]
Cc1cc(C)nc(NN2C(=O)/C(=C/c3ccc(O)cc3)SC2=S)n1	0	0	0	0	0
COC(=O)c1cc(OC)c(OC)cc1NC(=O)Nc1ccc(OC)cc1	0	0	0	0	0
CC(=O)c1cccc(NC(=O)c2ccc(N(C)S(=O)(=O)c3ccc(C)cc3)cc2)c1	0	0	0	16µM	0
COc1ccc(NC(=O)C2(S(=O)(=O)c3ccc(C)cc3)CC2)cc1	0	0	0	0	0
CCN(CC)c1ccc(/C=N/NC(=O)c2ccccn2)cc1	0	0	0	?	?
Cc1c(Cl)cn2c(=O)cc(CN3CCN(c4ccccc4)CC3)nc2c1Cl	0	0	0	0	0
O=C(Nc1ccccc1)NC1CCCCC1	0	0	0	?	0
O=C(c1ccco1)N1CCC2(CC1)CN(Cc1cc(C(F)(F)F)cc(C(F)(F)F)c1)C2	-	0	-	-	0
Cc1ccccc1C(=O)N1CCN(c2ccc(NC(=O)c3ccc4c(c3)OCO4)cc2)CC1	0	0	0	5.8µM	?
CCCC(=O)NC(c1ccc(OC)cc1)c1c(O)ccc2ccccc12 (centres undefined)	0	0	0	?	0
C=CCN=C1NN=C(c2cc(C)n(CCOC)c2C)CS1	0	0	0	?	1µM
COc1ncc2nc(CCc3ccccc3)c(=O)n(Cc3ccc(F)cc3)c2n1	-	0	-	-	0
CC(=O)OC[C@@H]1O[C@H](C/C=N\O[C@@H](C)c2cc(-c3c(C)cc(C)cc3C)no2)C=C[C@@H]1OC(C)=O	-	0[10 µM]	-	-	0[10 µM]
C=CC[C@@H]1C=C[C@H](ON=C(C)C)[C@H](CO)O1	-	0[10 µM]	-	-	0[10 µM]
O=C(O)Cc1ccc(NC(=O)c2cnccn2)cc1	0	?	0	0	11µM
CC1CCN(C2=NC(=O)/C(=C/c3cn(-c4ccccc4)nc3-c3cccc(S(=O)(=O)N(C)C)c3)S2)CC1	0	0	0	5.2µM	0
Cc1nc2ccccc2n1CCc1ccccc1	0	0	0	0	11µM
CN(C)c1ncc2nc(-c3cc(F)cc(F)c3)c(=O)n(C3CC3)c2n1	-	0	-	-	0
COc1ccc(C(CC(=O)N2CCOCC2)c2c(OC)cc(OC)c3c(-c4ccccc4)cc(=O)oc23)cc1 (centres undefined)	0	0	-82	0	0
O=C(Nc1ccc(Cl)cc1)N(Cc1nc2ccccc2c(=O)[nH]1)Cc1cccs1	0	?	0	18µM	?
SMILES	B2AR arrestin	VP16 counter	TSHR antagonist	ELG1 repair inh	RORgamma inh
CC1CCCN(S(=O)(=O)c2ccc(C(=O)Nc3nnc(-c4ccccc4Cl)o3)cc2)C1 (centres undefined)	0	0.16µM	0	0	0.1µM
Cc1ccccc1OCC(=O)Nc1ccc2c(c1)OCCO2	0	0	0	?	0
Cc1nc2ccccc2n1CC(=O)NN	0	0	0	?	0
CC(/C=C/c1ccco1)=N\NC(=O)COc1ccc(C)c(C)c1	0	8.9µM	0	?	?
COc1ccc(N2CCN(C(=O)CCN3C(=S)NC(C)(C)CC3C)CC2)cc1 (centres undefined)	0	0	0	0	11µM
CCc1c(C)sc(NC(=O)/C=C/C(=O)O)c1C(N)=O	0	0	0	0	0
CC(C)(C)OC(=O)N/N=C/c1cc(N=Nc2ccccc2)ccc1O	0	5.6µM	?	?	4µM
CN(Cc1nc2ccccc2c(=O)[nH]1)c1ccccc1	0	0	0	0	0
